Broadly, the inhibition is the relative decrease from the control value, in per cent. As usually defined, the viability is a per cent measure of how many cells are alive, often set against a control.

The nature of assay [1]: growth inhibition, single agents and combos, LFS_MB_1R, cell-based, cisplatin or BGB combos, synergistic combos for chromothripsis tumors (AID 1671452).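 Note: cells exposed for 96 hours before readout.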 The settings on record: LFS_MB_1R medulloblastoma cells, stronger effect = higher value.
Assay [2] in a line: growth inhibition, single agents and combos, CRL2098, cell-based, BGB or cisplatin IC20 combos, synergistic combos for chromothripsis tumors (AID 1671454).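 Note: cells exposed for 96 h before readout; 0% = vehicle DMSO and 100% = killing by high DMSO.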 To be noted: CRL2098 osteosarcoma cells, drug combinations, stronger effect = higher value.
The nature of assay [3]: growth inhibition, single agents and combos, HD-MB03, cell-based, BGB or cisplatin IC20 combos, synergistic combos for chromothripsis tumors (AID 1671455; in the data active = inhibition above about 83%;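 note: 0% = vehicle DMSO and 100% = high DMSO as cytotoxic control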). To be noted: HD-MB03 medulloblastoma cells, stronger effect = higher value.
Assay [4] can be described thus: growth inhibition, single agents and combos, UWB1.289, cell-based, BGB or cisplatin combos, synergistic combos for chromothripsis tumors (AID 1671456).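 Note: cells exposed to compound for four days; 0% = vehicle DMSO and 100% = killing by high DMSO.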 To be noted: UWB1.289 ovarian carcinoma cells, stronger effect = higher value.
Assay [5] is described as follows: growth inhibition, single agents and combos, LFS_MB_2R, cell-based, cisplatin combos, synergistic combos for chromothripsis tumors (AID 1671457).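 Note: cells exposed to compound for four days before readout.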 The settings on record: LFS_MB_2R medulloblastoma cells, stronger effect = higher value.
The nature of assay [6]: UWB1.289_BRCA1 ovarian cancer growth, cell-based, BGB or cisplatin combinations (AID 1671459). To be noted: UWB1.289 BRCA1 ovarian carcinoma, drug combinations, stronger effect = higher value.
The nature of assay [7]: drug combination toxicity in non-malignant astrocytes – cell-based, BGB or cisplatin IC20 combos, cytotoxicity control for chromothriptic childhood tumor combination screen (AID 1671460).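 Note: cells exposed to compounds for 96 hours before viability readout; 0% = vehicle and 100% = killing control.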 The settings on record: Human astrocytes, viability inhibition, drug combinations, at 0.5 µM, stronger effect = higher value.
Assay [8] can be described thus: CRL1545 cell growth, single agent and combined, cisplatin and BGB IC20 combos (AID 1671464).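 Note: cells exposed to compound for 96 hours before readout; 0% = vehicle DMSO and 100% = high DMSO killing control.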 To be noted: CRL1545 osteosarcoma cells, stronger effect = higher value.
Assay [9] in a line: P. berghei load reduction in hepatocytes – cell-based, HepG2, luciferase luminescence, HepG2 viability, primary screen (AID 624349; in the data active = parasite load remaining mostly below about 12%, no sharp cut-off; inactive = mostly above about 10%;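 note: 100% = mean of DMSO negative control wells on the same plate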). To be noted: P. berghei liver stage in HepG2, luciferase luminescence, concentration not given here; parasite load remaining: stronger effect = lower value; viability: measured here: HepG2 viability without parasites.
A short description of assay [10]: liver-stage malaria parasite load reduction – cell-based, known kinase inhibitor set, luminescence, hepatoma host viability (AID 624392; call rule not given here;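 note: infected cells incubated roughly two days before readout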). The settings on record: Plasmodium liver stage in hepatoma cells, luciferase luminescence, concentration not given here; liver cell % of control: measured here: host liver cell viability; parasite % of control: stronger effect = lower value.

In assay [11] the target is Tyrosine-protein kinase ABL1 (Homo sapiens) (UniProt P00519). The experiment in a line: PubChem AID 493040. To be noted: kinase panel binding, pKi.
Where [12] appears, read: measured here: combination with BGB IC40, at 0.05 µM.
Setting [13] is: measured here: combination with cisplatin, at 0.5 µM.
[14] abbreviates: measured here: combination with cisplatin, at 5 µM.
[15] abbreviates: measured here: combination with BGB at IC20, at 0.5 µM.
[16] abbreviates: measured here: combination with cisplatin at IC20, at 0.5 µM.
The mark [17] stands for this setting: measured here: combo with BGB at IC20, at 0.5 µM.
[18] abbreviates: measured here: combo with cisplatin at IC20, at 0.5 µM.
Where [19] appears, read: measured here: inhibition with BGB combination, at 0.05 µM.
Where [20] appears, read: measured here: inhibition with cisplatin combination, at 0.05 µM.
Setting [21] is: BGB combination, concentration series, at 5 µM.
[22] abbreviates: cisplatin combination, concentration series, at 5 µM.
[23] abbreviates: measured here: combo with BGB IC20.
Where [24] appears, read: measured here: combo with cisplatin IC20.
The mark [25] stands for this setting: measured here: with BGB IC20 combination, at 0.5 µM.
The mark [26] stands for this setting: measured here: with cisplatin IC20 combination, at 0.5 µM.

“And” between values parts separate entries of the source, which are not always exact repeats. Equal values may be shown once. Where a structure was tested more than once in an assay, its records may differ in their call. The source made the active and inactive calls. Cut-off read from the data, not from the text of the source, for most assays here: active = inhibition above about 80%; inactive = the rest.

Chain of Tyrosine-protein kinase ABL1 (Homo sapiens) (P00519 whole entry, looked up): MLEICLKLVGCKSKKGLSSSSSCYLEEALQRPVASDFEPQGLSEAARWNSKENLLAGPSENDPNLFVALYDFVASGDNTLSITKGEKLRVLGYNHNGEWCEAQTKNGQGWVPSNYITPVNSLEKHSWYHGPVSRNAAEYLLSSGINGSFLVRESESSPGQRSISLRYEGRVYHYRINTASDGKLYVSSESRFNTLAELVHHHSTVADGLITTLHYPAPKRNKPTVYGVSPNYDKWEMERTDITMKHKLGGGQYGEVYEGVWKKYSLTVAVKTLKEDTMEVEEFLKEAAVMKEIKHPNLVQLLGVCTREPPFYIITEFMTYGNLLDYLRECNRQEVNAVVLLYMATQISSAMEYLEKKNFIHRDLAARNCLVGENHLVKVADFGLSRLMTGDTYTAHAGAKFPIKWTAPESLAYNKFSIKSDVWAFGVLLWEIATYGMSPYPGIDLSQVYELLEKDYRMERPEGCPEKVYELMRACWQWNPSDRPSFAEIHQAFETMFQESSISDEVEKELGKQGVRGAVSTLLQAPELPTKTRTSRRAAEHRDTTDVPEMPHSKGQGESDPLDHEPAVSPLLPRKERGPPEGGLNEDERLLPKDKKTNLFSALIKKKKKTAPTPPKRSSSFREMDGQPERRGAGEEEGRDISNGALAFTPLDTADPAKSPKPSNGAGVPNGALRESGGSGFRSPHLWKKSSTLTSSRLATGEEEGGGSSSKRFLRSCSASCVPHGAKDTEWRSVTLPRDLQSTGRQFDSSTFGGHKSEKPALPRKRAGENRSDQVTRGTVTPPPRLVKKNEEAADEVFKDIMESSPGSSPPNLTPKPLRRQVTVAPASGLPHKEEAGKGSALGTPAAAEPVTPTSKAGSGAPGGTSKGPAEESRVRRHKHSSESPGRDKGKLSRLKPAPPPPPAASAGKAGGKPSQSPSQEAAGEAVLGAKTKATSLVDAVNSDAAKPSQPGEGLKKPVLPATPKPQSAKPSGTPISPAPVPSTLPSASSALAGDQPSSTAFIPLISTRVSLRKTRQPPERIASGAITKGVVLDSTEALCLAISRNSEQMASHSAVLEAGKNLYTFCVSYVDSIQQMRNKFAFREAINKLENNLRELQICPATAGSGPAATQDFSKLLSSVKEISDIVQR

As for `O=C(/C=C/c1ccc(CN(CCO)CCc2c[nH]c3ccccc23)cc1)NO`, the inhibition in assay [1] (at 0.5 µM) was 88.5% (active); in assay [1] (setting [12]) it was 0.114%; in [1] (setting [13]) it was 107%; in assay [1] (setting [14]) it was 101%; in [2] (at 0.5 µM) it was 80.2% (active); in [2] (setting [15]), 80.4%. Further, the inhibition is 75.9% in assay [2] (setting [16]); 99.8% (active) in assay [3] (at 0.5 µM); 99.8% in assay [3] (setting [17]); 100% in [3] (setting [18]); 88.8% (active) in assay [4] (at 0.5 µM); 9.36% in assay [4] (setting [19]). Moreover, the inhibition in assay [4] (setting [20]) is 34.8%; in assay [5] (at 0.5 µM), 87.1% (active); in [5] (setting [13]) it was 99.3%; in assay [5] (setting [14]), 107%; in [6] (setting [21]), 126%; in [6] (at 0.5 µM), 95.2% (active). Moreover, the inhibition was 130% in assay [6] (setting [22]); 95.2% (active) in assay [7]; 92% in [7] (setting [23]); 97.1% in [7] (setting [24]); 87.1% (active) in assay [8] (at 0.5 µM); 82.2% in [8] (setting [25]). Moreover, the inhibition in assay [8] (setting [26]) came to 89.4%; in assay [8] (single agent, at 0.05 µM) it was 86.9%; in [8] (single agent, at 5 µM), 94.5%.
Take `O=C1c2ccccc2-[n+]2ccc3c([nH]c4ccccc43)c21`: in [9], the parasite load remaining is 1.89% (inactive) and the viability turned out to be 32.8%.
Turning to `Oc1cccc(-c2nc(N3CCOCC3)c3oc4ncccc4c3n2)c1`, in assay [9], the parasite load remaining is 45.4% (inactive) and the viability turned out to be 89.8%. In addition, in [10], the liver cell % of control was 88.7% and 86.7% and 100%; the parasite % of control is 326% (inactive) and 309% (inactive) and 81.9% (inactive). Besides, in [11], the call was inactive.
For the molecule `Nc1ccc(C(=O)Nc2cccc(-c3nc(N4CCOCC4)c4oc5ncccc5c4n3)c2)cn1`, in assay [9], the parasite load remaining was 28.3% (inactive) and the viability worked out at 70.4%. Besides, in [10], the liver cell % of control was 80.6% and 78.7% and 90.7%; the parasite % of control is 109% (inactive) and 149% (inactive) and 242% (inactive).
Consider `C#Cc1cccc(Nc2ncnc3cc(OC)c(OCCCCCCC(=O)NO)cc23)c1`, for which the inhibition in assay [1] (at 0.5 µM) was 72.7% (inactive) and 57.9% (inactive); in assay [1] (setting [12]), -16.6% and -26.1%; in assay [1] (setting [13]) it was 88.8% and 73.7%; in [1] (setting [14]) it was 101% and 99%; in assay [2] (at 0.5 µM), -70.6% (inactive) and -57.7% (inactive); in assay [2] (setting [15]), -40.2% and -108%. Moreover, the inhibition in assay [2] (setting [16]) is -130% and -17.7%; in assay [3] (at 0.5 µM) it was 45.5% (inactive) and 17.9% (inactive); in assay [3] (setting [17]), 34.3% and 16.8%; in assay [3] (setting [18]), 84.2% and 39.1%; in assay [4] (at 0.5 µM), 58.9% (inactive) and 21.7% (inactive); in assay [4] (setting [19]), -23% and -18.1%. Further, the inhibition in assay [4] (setting [20]) was 7.84% and -0.343%; in [5] (at 0.5 µM), 80.6% (active) and 5.75% (inactive); in assay [5] (setting [13]), 96% and 17.9%; in assay [5] (setting [14]) it was 99.8% and 105%; in assay [6] (setting [21]) it was 108% and 106%; in [6] (at 0.5 µM), 64.7% (inactive) and 19.7% (inactive). Also, the inhibition in [6] (setting [22]) is 128% and 122%; in assay [7] it was 63.5% (inactive) and 39.1% (inactive); in [7] (setting [23]), 58% and 34.9%; in [7] (setting [24]), 64.7% and 42.3%; in [8] (at 0.5 µM), 34.3% (inactive) and 15.2% (inactive); in assay [8] (setting [25]), 17.9% and 26.4%. For the same molecule, the inhibition in [8] (setting [26]) is 41.6% and 7.54%; in [8] (single agent, at 0.05 µM) it was -39.2% and -32.8%; in assay [8] (single agent, at 5 µM), 97.8% and 92.8%.

These data come from PubChem BioAssay.
